# Data from the supplement of paper PMC10477191.
# ± gives the standard deviation of the averaged measurements.
# Tested on: Drosophila ezoana antennal basiconic sensillum ab2
# Test: odor-evoked OSN spike response (post minus pre-stimulus); higher = stronger neuronal excitation
# Conditions: odor dilution: 10^-4
# Method: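 Single sensillum recordings from antennal basiconic sensilla of D. ezoana. A 500 ms pulse of odorant (10^-4 in mineral oil or DMSO) was delivered; the response is the change in action potential frequency between the 1 s pre- and post-stimulus windows (spikes/s).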
row,Structure (SMILES),odor-evoked OSN spike response [spikes/s]
1,CC(C)=O [acetone],73.7 ± 37
